Assay results: PubChem BioAssay (NCI)
This is part of a sample that, as a whole, favours compounds with a hit. Of some 83,000 tested, about 20% had one in any assay.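 How to read the values: 0–100, growth inhibition (40 = 60% inhibited); 0, no net growth; -100 to 0, cell death (-40 = 40% of starting cells died; -100 = all dead).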 The source made the active and inactive calls.

What follows are compounds tested on LOX IMVI melanoma (assay: NCI-60 one-dose screen, 48 h (100 = growth as untreated, 0 = no growth, -100 = all killed)). Details: 10 µM.
Experimental: Growth inhibition of the LOX IMVI human tumor cell line is measured as a screen for anti-cancer activity. Cells are grown in 96 well plates and exposed to the test compound for 48 hours. Compounds are tested at a single concentration, which is 10^-5 M for most compounds. The reported endpoint is percent growth (GI% or GIPRCNT), where numbers from 0 - 100% represent growth inhibition, and numbers from -100% - 0 represent cell death. For example, a value of 40 represents 60% growth inhibition. A value of 0 means no net growth occurred over the course of the experiment. A value of -40 indicates 40% of cells at the beginning of the experiment died by the end of the experiment. A value of -100 means all cells are dead at the end of the experiment.
NCI-60 Human Tumor Cell Lines Screen was performed using the standard one-dose NCI protocol, which is described in more detail at https://dtp.cancer.gov/discovery_development/nci-60/default.htm.
Compounds with GIPRCNT values below 10 were considered active. Activity score was based on GIPRCNT using the following formula: […]
Score is 0 for GIPRCNT values of 100 or above, 50 for GIPRCNT values of 0, and 100 for GIPRCNT values of -100.

SMILES | growth
OC(CNc1ccnc2cc(Cl)ccc12)CNC1CCCCC1 (stereo not given) | 73% (inactive)
O=C1/C=C/[C@@H](O)[C@@H]2C[C@@H](O)C[C@H]2/C=C/CCC[C@@H](C(F)(F)F)O1 | 71.3% (inactive)
OC(CCN1CCCC1)(c1ccccc1)C1CCCCC1 (stereo not given) | 99.9% (inactive)
Cc1cc(C(C#N)c2ccc(Cl)cc2)c(Cl)cc1NC(=O)c1cc(I)cc(I)c1O (stereo not given) | 75.1% (inactive)
Cc1ccc(-n2nnnc2N)c(C)c1 | 93.8% (inactive)
COc1cccc(-c2nc3sccn3c2-c2cccc(S(C)(=O)=O)c2)c1 | 88.6% (inactive)
O=C(CN1CCN(C(=O)c2ccccc2)CC1)Nc1ccccc1SCc1ccccc1 | 73.9% (inactive)
S=C(SSC(=S)N(c1ccccc1)c1ccccc1)N(c1ccccc1)c1ccccc1 | 95.2% (inactive)
O=C(NCCNC(=O)c1ccc(F)cc1)Nc1ccc(-n2cc(-c3ccncc3)c(-c3ccc(Cl)c(O)c3)n2)cc1 | -3.97% (active)
CC(=O)Nc1ccc(S(=O)(=O)c2ccnc3cc(Cl)ccc23)cc1 | 73.7% (inactive)
NC(N)=N/N=C(\c1ccccc1)C(O)c1ccccc1 (stereo not given) | 94.2% (inactive)
CC1=NN(C(=O)c2nn(-c3ccc(Cl)cc3)cc2O)C(=O)C1 | 40.5% (inactive)
CCCCC/C=C/C/C=C/CCCCCCCC1=NC(C)(C)CN1C(C)C | 12.9% (inactive)
Nc1ncc(-c2cnn(C3CCNCC3)c2)cc1-c1nc2ccccc2o1 | -80.6% (active)
COc1ccc(/C=C2\CCCC3=C2NC(N)=NC3c2ccc(OC)cc2)cc1 (stereo not given) | 73.6% (inactive)
O=C1c2c(c3c4ccccc4n(CCCCCCN4CCOCC4)c3c3[nH]c4ccccc4c23)C(=O)N1O | -88.4% (active)
Cc1c(Cl)cccc1NC(=O)CCCl | 101% (inactive)
O=C(COc1cccc(/C=C2\CSc3ccccc3C2=O)c1)c1ccc(Cl)cc1 | -100% (active)
CCOC(=O)N/N=C/c1ccc(OC)c(OC)c1 | 102% (inactive)
CCOc1ccccc1/C=N/N1CCCCCC1 | 90.3% (inactive)

SMILES | growth
O=[N+]([O-])c1ccc(/C(=C/c2ccccc2)[n+]2ccccc2)cc1 | 105% (inactive)
COc1ccc(-c2nn(-c3cccc(Cl)c3)cc2-c2c(C#N)c(=O)n3[nH]c(-c4ccc(C)cc4)nc3c2C#N)cc1 | 39.7% (inactive)
COc1ccc(-c2nnc(SCC(=O)Nc3ccc(C(=O)/C=C/c4ccccc4)cc3)n2-c2ccccc2)cc1OC | 32.5% (inactive)
O=C(CN(C1CCCCC1)C1CCCCC1)Nc1ccc(S(=O)(=O)c2ccc(NC(=O)CN(C3CCCCC3)C3CCCCC3)cc2)cc1 | -81% (active)
Cc1cc(Cl)ccc1Nc1nc(C(F)(F)F)ccc1C(=O)N/N=C/c1cccc(O)c1 | 35.9% (inactive)
COc1ccc(-c2cc(-c3ccccc3)nc(SCCCC(=O)NO)n2)cc1 | -65.4% (active)
Cc1cc(CSc2ccccc2C(=O)N2CC=C(c3ccccc3)CC2)on1 | 92.1% (inactive)
Cc1ccc(NCCN(C)CC(C)O)c2c(=O)c3ccc(Cl)cc3sc12 (stereo not given) | -82.9% (active)
Nc1ccccc1NC(=O)c1ccc(CCCC(=O)Nc2ccc(C3CC3N)cc2)cc1 (stereo not given) | 12.8% (inactive)
COc1ccc(/C(C#N)=C/c2cccc(OC)c2OC)cc1 | 84.1% (inactive)
Nc1c(Br)cc(Br)c2c1[nH]c(=O)c1ccccc12 | 83.7% (inactive)
COc1ccc(C(c2ccc(OCCN(C)C)cc2)c2cc3ccccc3c3ccccc23)cc1 (stereo not given) | -81% (active)
COc1ccc(Cl)cc1Nc1nc(C(F)(F)F)ccc1C(=O)N/N=C/c1cc(OC)c(OC)c(OC)c1 | -61.5% (active)
COc1cc2cc(Oc3ccc(NC(=O)Nc4ccc(Cl)c(Cl)c4)cc3)c(C)nc2cc1OC | 23.1% (inactive)
COc1ccc2nc3cc(Cl)ccc3c(N)c2c1 | -94.7% (active)
c1ccc(CCCCc2ccc3ccccc3n2)cc1 | 96.1% (inactive)
CCOC(=O)c1cc(C(=O)c2cc(OC)c(OC)c(OC)c2)n2nc(C)ccc12 | 31% (inactive)
Fc1ccc(C(c2ccc(F)cc2)C(Cl)Cl)cc1 | 96.3% (inactive)
CCOC(=O)CC(S(=O)(=O)c1ccccc1)S(=O)(=O)c1ccccc1 | 98.6% (inactive)
Cc1cc(CC(C)CC(C)(C)C)n(O)c(=O)c1 (stereo not given) (tested in a mixture with another compound) | 7.96% (active)
